From the supplement of paper PMC11006884
Of roughly 6,500 targets only a part is listed; those with a hit were picked by preference. About 2% of all pairs of compound and target were hits.

Compound: COC(=O)C#Cc1ccccc1 [methyl 3-phenylpropiolate]
Assay: log2 ratio of iodoacetamide-alkyne labeling of the cysteine site, DMSO over compound (competition); higher = stronger covalent engagement of the cysteine by the compound, active = 1 or more
Settings: 500 µM; treatment time 1 h; system: HEK293T cell lysate
In short: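 For each cysteine, the log2 competition ratio is mean control-channel reporter intensity over mean compound-channel reporter intensity. HEK293T lysate (2 mg/mL) was exposed to vehicle or electrophile (500 µM, 1 h, ambient temperature), labelled with iodoacetamide alkyne (1 h), clicked to sCIP-TMT reagents, digested overnight with trypsin at 37 °C, streptavidin-enriched and analysed by Orbitrap Eclipse LC-MS/MS with FAIMS and FragPipe. Cysteines quantified in only one of three replicates, each with duplicate channels, were excluded.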

Target	log2 ratio of iodoacetamide-alkyne labeling
ANKRD40 C358 (UniProt Q6AI12)	1.2 (active)
UniProt Q7Z2T5_C265	0.161 (inactive)
MARC1 C273 (UniProt Q5VT66)	0.102 (inactive)
UniProt Q92888_C892	0.0678 (inactive)
AHCTF1 C521 (UniProt Q8WYP5)	1.16 (active)
PHIP C954 (UniProt Q8WWQ0)	1.46 (active)
UniProt Q7LBC6_C1451	0.513 (inactive)
CEP128 C915 (UniProt Q6ZU80)	0.335 (inactive)
HSDL2 C11 (UniProt Q6YN16)	0.0294 (inactive)
UniProt Q8N1I0_C1723	1.34 (active)
UniProt Q8NBJ5_C412	0.133 (inactive)
GBF1 C1766 (UniProt Q92538)	0.302 (inactive)
HDHD3 C243 (UniProt Q9BSH5)	0.16 (inactive)
CWF19L1 C176 (UniProt Q69YN2)	-0.136 (inactive)
FTSJ3 C197 (UniProt Q8IY81)	0.103 (inactive)
ZFYVE16 C174 (UniProt Q7Z3T8)	0.35 (inactive)
UniProt Q8WVB3_C244	0.59 (inactive)
WRNIP1 C39 (UniProt Q96S55)	-0.0706 (inactive)

Target	log2 ratio of iodoacetamide-alkyne labeling
DIS3L2 C312 (UniProt Q8IYB7)	0.226 (inactive)
UBR2 C1619 (UniProt Q8IWV8)	0.0476 (inactive)
MED12 C83 (UniProt Q93074)	0.457 (inactive)
CEP135 C316 (UniProt Q66GS9)	0.0231 (inactive)
CRBN C78 (UniProt Q96SW2)	0.133 (inactive)
ANKHD1 C777 (UniProt Q8IWZ3)	0.251 (inactive)
UniProt Q6PJG6_C720	0.324 (inactive)
CCAR1 C579 (UniProt Q8IX12)	0.0854 (inactive)
ANKRD40 C209 (UniProt Q6AI12)	0.466 (inactive)
PDLIM5 C449 (UniProt Q96HC4)	0.0755 (inactive)
ARID2 C1512 (UniProt Q68CP9)	0.438 (inactive)
UniProt Q969V6_C326	1.42 (active)
LPCAT1 C216 (UniProt Q8NF37)	0.211 (inactive)
ISCA2 C146 (UniProt Q86U28)	1.59 (active)
FBXO30 C317 (UniProt Q8TB52)	0.564 (inactive)
CCT7 C158 (UniProt Q99832)	0.152 (inactive)
PHIP C612 (UniProt Q8WWQ0)	-0.25 (inactive)
